High-throughput results: PubChem, National Center for Advancing Translational Sciences (NCATS)
D2 ag-1: Beta-Arrestin HTS for Positive Allosteric Modulators of the Human D2 Dopamine Receptor: Agonists | D(2) dopamine receptor (Homo sapiens), P14416 | DiscoveRx PathHunter D2 beta-arrestin, luminescence, 90 min; 100% = 57 uM dopamine signal | activation, % (concentration not given with the values) | actives 0.084% (n = 360,000) | AID 624465, 2012; in the data active = activation above about 40%
Target sequence (P14416 whole entry, looked up): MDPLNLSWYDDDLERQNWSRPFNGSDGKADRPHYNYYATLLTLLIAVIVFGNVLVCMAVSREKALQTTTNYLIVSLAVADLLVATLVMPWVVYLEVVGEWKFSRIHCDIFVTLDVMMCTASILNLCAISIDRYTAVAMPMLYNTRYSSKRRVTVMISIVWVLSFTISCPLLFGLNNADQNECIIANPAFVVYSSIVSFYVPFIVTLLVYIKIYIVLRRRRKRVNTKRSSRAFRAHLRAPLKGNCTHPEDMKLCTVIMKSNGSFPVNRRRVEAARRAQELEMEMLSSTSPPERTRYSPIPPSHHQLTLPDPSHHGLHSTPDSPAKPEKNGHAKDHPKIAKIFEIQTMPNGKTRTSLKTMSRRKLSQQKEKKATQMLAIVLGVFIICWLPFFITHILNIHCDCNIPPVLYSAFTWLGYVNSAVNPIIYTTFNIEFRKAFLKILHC
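DiscoveRx PathHunter D2 beta-arrestin cells (2,100/well) attached overnight, then compound-stimulated 90 min at 37 C in HBSS/10 mM HEPES/0.1% Tween-20 buffer; beta-galactosidase complementation read by luminescence after 1 h at ambient temperature. Dopamine 57 uM final (EC100) as control.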
D2 antagonist: HTS Assay for Allosteric Antagonists of the Human D2 Dopamine Receptor: Primary Screen for Antagonists; D(2) dopamine receptor (Homo sapiens), P14416; HEK293 TREx D2 cells, calcium flux, dopamine EC80; inhibition, % at 10 µM; actives 2% (n = 340,000); AID 485344, 2010; in the data active = inhibition above about 30%; inactive = below that, where a call was filed; note: 0% is about no effect
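Inhibition of EC80 dopamine-driven calcium flux, recorded kinetically, defines activity here; cells are a tetracycline-induced HEK293 T-REx line expressing force-coupled D2.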
D2 ag-2: HTS Assay for Allosteric Agonists of the Human D2 Dopamine Receptor: Primary Screen for Agonists | HEK293 T-REx D2 cells, calcium flux agonist mode | activation, % at 2 µM | actives 0.53% (n = 340,000);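 active = activation over 3 SD above normal in the single-dose calcium agonist read, cut at about 30% in these data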; note: 0% is about no effect
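Tetracycline-induced HEK293 Trex cells with D2 receptor force-coupled to calcium signaling, plated overnight at 30 C and loaded with no-wash calcium dye. Calcium flux read kinetically for 180 s after compound addition; responses flag agonists.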
D2 PAM-1: Beta-Arrestin HTS for Positive Allosteric Modulators of the Human D2 Dopamine Receptor: Potentiators; potentiation, % (no concentration beside the values); DiscoveRx D2 beta-arrestin cells, luminescence, 90 min; 100% = 57 uM dopamine signal; actives 0.23% (n = 360,000); in the data active = potentiation above about 50%
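PathHunter D2 cells, attached overnight at 37 deg C, received compound in DMSO plus dopamine at EC20 (50 nM final) for 90 min at 37 deg C. Beta-arrestin recruitment was read as luminescence after 1 h with detection reagent at ambient temperature.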
D2 PAM-2: HTS Assay for Positive Allosteric Modulators of the Human D2 Dopamine Receptor: Primary Screen for Potentiators; actives 0.34% (n = 340,000); HEK293 T-REx D2, calcium flux, EC20 dopamine potentiation; potentiation, % at 10 µM; AID 485347, 2010;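 active = potentiation over 3 SD above the plate norm, cut at about 30% in these data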; note: 0% is about no effect
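Calcium flux readout, no-wash dye, 1 read/s. Inducible HEK293 Trex D2 line, overnight 30 C. Compound alone 180 s (agonist flags), then EC20 dopamine, another 180 s to score potentiation.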
The depositor's hits bear a star; ? = inconclusive; · = not tested or not shown. Rows were chosen to be rich in hits. Some 2.4% of all compounds tested hit in one or more screens of this group.

SMILES | D2 ag-1 | D2 antagonist | D2 ag-2 | D2 PAM-1 | D2 PAM-2
COc1ccccc1-n1cnc2c(c1=O)c1nc3ccccc3nc1n2-c1ccc(C)cc1 | -3.8 | -24.0 | -1.6 | -14.0 | 32.7*
Cc1cc(C)n(C(=O)CN2C(=O)c3ccccc3C2=O)n1 | -1.2 | 3.0 | -0.6 | -5.9 | -1.9
CC(=O)c1cccc(NC(=S)N2CCC(Cc3ccccc3)CC2)c1 | -1.7 | 8.1 | 0.2 | -16.5 | -8.1
Cc1ccccc1NC(=O)CSC1=Nc2ccccc2C2=NC(Cc3ccccc3)C(=O)N12 (centres undefined) | · | · | -0.2 | · | 2.7
COc1ccc(NS(=O)(=O)c2c(C)cc(C)cc2C)cc1 | -1.2 | 33.5* | 0.6 | 10.8 | -4.7
CC1(C)CC(NCc2ccccc2)CCO1 (centres undefined) | -3.2 | -12.7 | 1.1 | -7.8 | 37.7*
COc1ccccc1CNC(=O)c1cccc2c1C(=O)N(Cc1cccnc1)C2 | -5.9 | -12.3 | -1.1 | -1.1 | 30.6*
O=S1(=O)c2ccccc2N(Cc2ccccc2F)c2ccccc21 | · | · | 0.3 | · | ·
O=C(Nc1ccc2oc(-c3cccnc3)nc2c1)c1ccc(-c2cccc(OC(F)(F)F)c2)o1 | · | · | 0.7 | · | ·
C=CCc1ccc(OCCCCN2CCC(C)CC2)c(OC)c1 | -0.8 | -11.6 | -0.4 | -6.8 | -23.9
O=S(=O)(NCc1nc2cccnc2n1Cc1ccccc1Cl)c1ccc(F)c(Cl)c1 | · | · | · | · | -1.5
Cc1cc(C)n(CCCNC(=O)C(C)(C)Oc2ccc(Cl)cc2)n1 | -0.1 | 30.7* | 0.0 | -13.3 | 6.0
CSc1ccc2c(c1)C(N1CCN(C)CC1)Cc1ccc(F)cc1S2 (centres undefined) | -0.3 | · | · | -12.4 | ·
CCOC(=O)c1c(NC(=O)CC)sc2c1CCN(Cc1ccccc1)C2 | -5.7 | -12.7 | 7.7 | -17.0 | 4.8
COc1ccccc1NC(=O)Cn1c(=O)oc2cc(S(=O)(=O)NCc3ccccc3)ccc21 | · | · | · | · | 1.6
COc1cc(-c2cc(OC)c3c(C)oc(C)c3c(=O)c2)ccc1OC(=O)c1ccccc1C | · | · | 2.4 | · | 1.0
O=C(CS(=O)(=O)c1ccc(F)cc1)NCc1ccccc1 | -6.4 | 34.3* | 0.8 | 0.4 | -0.5
Cc1cccc(OCC(=O)Nc2ccc3nc(C)sc3c2)c1 | -3.3 | -6.7 | -0.9 | -5.3 | 33.6*
CCCn1c(N)c(NCCN2CCOCC2)c(=O)n(CC(=O)NCc2ccccc2)c1=O | -2.7 | 32.7* | 1.2 | -1.5 | 2.5
C/C(=N\Nc1ncnc2sc(C)c(C)c12)c1ccccn1 | -4.4 | -18.8 | 46.4* | 19.9 | 10.3
COc1ccc(C(CNC(=S)NCc2ccccc2)N2CCCC2)cc1 (centres undefined) | -5.0 | 40.5* | 0.4 | -17.1 | -17.5
COc1cc(C(=O)O/N=C2\C=CC(=O)C(C)=C2)cc(OC)c1OC | 12.6 | -1.0 | 0.7 | 28.2 | -3.7
CN1CCN(C(c2cccs2)c2nnnn2Cc2ccc(F)cc2)CC1 (centres undefined) | -3.1 | 41.5* | 0.0 | 0.0 | 8.3
Cc1ccc2sc(NC(=O)C3CC3)nc2c1C | -0.7 | 6.7 | 0.3 | -8.4 | 36.1*
COc1ccccc1OCC(=O)NNC(=O)c1cccs1 | -3.3 | -2.8 | -0.1 | 5.7 | 5.1
SMILES | D2 ag-1 | D2 antagonist | D2 ag-2 | D2 PAM-1 | D2 PAM-2
Cc1cccc(C(=O)N[C@H](C(=O)NCCc2ccc(Cl)cc2)C(C)C)c1 | -1.9 | 38.5* | -1.0 | -1.8 | -12.5
Oc1cc(-c2ccccc2)c2ccccc2c1 | 45.5* | -6.1 | 0.8 | 29.8 | -5.4
CCCCN(C(=O)c1ccc(C#N)cc1)c1c(N)n(CCC)c(=O)[nH]c1=O | -3.1 | 42.0* | -2.5 | -5.1 | -2.7
Clc1ccc(OCCSc2nnnn2C2CCCCC2)cc1 | -1.9 | 34.4* | 0.3 | -12.3 | -6.8
Cc1nn(CC(=O)NCCN2CCOCC2)c(=O)c2ccccc12 | -4.2 | 8.3 | -0.1 | -7.0 | 1.4
O=C(Nc1nc2ccc(F)cc2s1)C1CCN(S(=O)(=O)c2cc([N+](=O)[O-])ccc2Cl)CC1 | 10.6 | 15.2 | 0.8 | ? | -2.4
C=CCC1c2cccc(C(=O)O)c2C(=O)N1c1cccc(C)c1 (centres undefined) | 0.8 | 32.2* | 0.0 | 3.9 | 9.1
COc1cc(CN(C(=O)COc2ccc(Cl)cc2)c2ccccn2)cc(OC)c1OC | · | · | -1.4 | · | 14.0
Cc1cc(C)nc(Sc2ccc([N+](=O)[O-])cc2[N+](=O)[O-])n1 | 8.6 | -6.8 | 0.0 | 70.0* | 10.0
CN(C)CCNC(=O)CN1C(=O)COc2ccc(C(C)(C)C)cc21 | -2.5 | 35.5* | -0.1 | -10.7 | 1.4
O=C(Nc1ccc(Cl)cc1)NC1CCCC1Cc1ccco1 (centres undefined) | -2.8 | 53.4* | 0.9 | -25.3 | -16.4
C[C@@H](CO)NC(=O)[C@H]1O[C@@H](n2cnc3c(N)ncnc32)[C@H](O)[C@@H]1O | -4.4 | · | · | -6.1 | ·
COc1ccccc1N1CCN(Cc2cc3c(cc2[N+](=O)[O-])OCO3)CC1 | -6.0 | 51.6* | -0.5 | -3.4 | -17.3
CCC(=O)NC1CC2CCCC(C1)N2Cc1ccc(C)cc1 (centres undefined) | -2.7 | 93.4* | -0.2 | -77.5 | -29.7
O=C(NCCCN1CCN(c2ccccc2F)CC1)c1sc2ncccc2c1-n1cccc1 | · | · | · | · | -26.4
COc1ccc(S(=O)(=O)NCCc2nnc3ccc(SCC(=O)Nc4ccc(C(F)(F)F)cc4)nn23)cc1 | · | · | 0.1 | · | 1.4
Cc1cc(-c2ccc(S(=O)(=O)Nc3cccc(C)c3C)s2)on1 | · | · | -0.1 | · | -9.8
O=C(NCCN1CCOCC1)c1ccc2c(c1)N(Cc1ccccc1)C(=O)CS2 | -0.3 | -16.2 | -0.5 | -8.6 | ·
CCCOC(=O)Nc1nnc(CCC)s1 | -1.9 | 44.0* | 1.2 | -8.0 | -14.8
CCOc1ccc(C(=O)N2CC(=O)Nc3ccc(C)cc3C2c2ccc(F)cc2)cc1OCC (centres undefined) | · | · | 2.3 | · | 10.3
Cc1nc2nc(NC(=O)CC(C)C)[nH]n2c(=O)c1Cc1ccccc1 | · | · | -1.3 | · | 6.0
